# Results from PMC4336329 (PLoS ONE, 2015).
# About 14,000 (4.5%) of roughly 310,000 compounds showed an effect of 50% or more. Effects have a minus sign here. Many of the other results were omitted from the sample, so strong results are more common in it than they were.
# Target: human ether-à-go-go-related gene (hERG) potassium channel (human, UniProt Q12809)
# Assay: primary screen, population patch clamp on CHO cells stably expressing hERG; higher = less effect of the substance
# 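Note: peak tail current of the secondary pulse compared with the same well before compound.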
# human ether-à-go-go-related gene (hERG) potassium channel, sequence (Q12809 whole entry, looked up): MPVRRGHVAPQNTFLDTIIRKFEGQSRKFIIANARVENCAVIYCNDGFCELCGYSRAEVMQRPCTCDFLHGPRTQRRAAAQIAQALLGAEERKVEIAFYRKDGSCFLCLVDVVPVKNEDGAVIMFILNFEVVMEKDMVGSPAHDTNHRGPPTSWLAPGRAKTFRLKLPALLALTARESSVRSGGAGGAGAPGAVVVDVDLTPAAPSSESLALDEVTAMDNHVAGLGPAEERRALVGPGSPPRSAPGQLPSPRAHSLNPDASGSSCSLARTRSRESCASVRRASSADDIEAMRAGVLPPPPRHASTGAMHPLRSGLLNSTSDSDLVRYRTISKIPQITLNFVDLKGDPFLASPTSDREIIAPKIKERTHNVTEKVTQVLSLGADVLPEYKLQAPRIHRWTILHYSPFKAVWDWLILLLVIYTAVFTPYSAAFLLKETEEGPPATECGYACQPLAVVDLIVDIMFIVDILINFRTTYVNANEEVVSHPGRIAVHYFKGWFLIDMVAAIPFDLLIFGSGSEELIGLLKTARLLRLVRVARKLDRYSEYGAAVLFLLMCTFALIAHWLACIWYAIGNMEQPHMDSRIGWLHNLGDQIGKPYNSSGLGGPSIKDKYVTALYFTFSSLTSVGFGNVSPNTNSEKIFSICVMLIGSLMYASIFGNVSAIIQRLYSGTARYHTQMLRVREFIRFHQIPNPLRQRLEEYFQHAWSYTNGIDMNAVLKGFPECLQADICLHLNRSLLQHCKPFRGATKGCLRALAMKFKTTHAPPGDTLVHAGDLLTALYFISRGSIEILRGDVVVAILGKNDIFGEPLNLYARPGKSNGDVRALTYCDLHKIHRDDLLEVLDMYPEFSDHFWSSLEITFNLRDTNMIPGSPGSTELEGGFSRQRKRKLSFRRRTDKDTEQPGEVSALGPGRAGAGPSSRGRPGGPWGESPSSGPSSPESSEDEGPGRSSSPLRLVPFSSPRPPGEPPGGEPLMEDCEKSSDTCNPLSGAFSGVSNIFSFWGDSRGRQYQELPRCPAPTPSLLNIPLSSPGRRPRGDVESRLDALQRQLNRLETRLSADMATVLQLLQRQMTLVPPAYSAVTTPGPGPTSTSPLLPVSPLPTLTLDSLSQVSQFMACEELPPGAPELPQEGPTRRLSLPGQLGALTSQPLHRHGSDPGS
row,Structure (SMILES),"hERG current change (%, negative = inhibition) at 10uM [%]"
1,CCOC(=O)C1=C(c2ccccc2)NC(SCC(=O)NC2CCCCC2)=C(C#N)C1c1ccco1 (stereo not shown),-1.35
2,Cc1ccc(NCc2ccco2)cc1C.O=C(O)C(=O)O,1.93
3,C[C@H](NC(=O)c1ccccc1Cl)C(=O)OCc1cn2cc(Cl)ccc2n1,-7.08
4,C#CCOCOCC#CCN(CC)CC,3.26
5,O=C(O)c1ccc(NC(=O)c2ccccc2NC(=O)c2cccc(F)c2)cc1,20.2
6,O=C(NCCCN1CCN(c2cccc(Cl)c2)CC1)c1cccc(N2CCCC2=O)c1,-38
7,COc1ccc(CCNC2CCCCCC2)cc1,-4.62
8,COc1ccc(-n2c(SCC(=O)NNC(=O)c3ccc(C)cc3)nnc2-c2ccncc2)cc1,-58.6
9,COc1ccc(C2=NOC(C(=O)N3CCOCC3)C2)cc1OC (stereo not shown),11.6
10,CCN1CCN(Cc2ccc(NC(=O)c3cc(NC(=O)c4cc(-c5ccc(OC)cc5)n[nH]4)cc(OC)c3)cc2C(F)(F)F)CC1,11.9
11,Cc1c(C)n(C)c2ccc(C(=O)NCCCN3CCN(c4ccccc4F)CC3)cc12,-54.2
12,O=C(NCc1ccccc1CN1CCCC1)C1CCN(S(=O)(=O)c2ccc(Cl)cc2)CC1,-69.4
13,CCNc1nc(NCC)nc(N/N=C/c2ccc([N+](=O)[O-])o2)n1,-50.8
14,CCCCCn1c(=O)[nH]c2cc(C(=O)NCCCN3CCCCC3)ccc2c1=O,-33.5
15,O=C(c1ccccc1)N1CCN(C2c3cccc4cccc(c34)C2NS(=O)(=O)c2ccccc2)CC1 (stereo not shown),-21.9
16,CCOC(=O)c1c(CN2CCCCC2)n(C)c2cc(Br)c(O)cc12,-68.2
17,COc1ccc(N2CCN(C(=O)COc3ccc4ccccc4c3)CC2)cc1,5.36
18,CCCCOc1ccc(/C=C/C(=O)N(CC)CC(=O)Nc2ccc3c(c2)OCCO3)cc1OC,-28.9
19,CC1(C)S[C@@H]2[C@H](NC(=O)COc3ccccc3)C(=O)N2C1C(=O)OCc1ccccc1 (stereo partly shown),-48.1
20,COc1ccc(COC(=O)c2c(C)nn(-c3ccccc3)c2Cl)cc1,4.32
21,COc1ccccc1NC(=O)c1cc(-c2ccc(C)o2)nc2ccccc12,-60.7
22,O=C(OCC1OC(n2ncc(=O)[nH]c2=O)C(OC(=O)c2ccccc2)C1OC(=O)c1ccccc1)c1ccccc1 (stereo not shown),14.6
23,O=C(CN1CCN(c2ccc(Cl)cc2)CC1)Nc1cccc(F)c1,-3.54
24,O=C(c1ccco1)N1CCN(c2cccc(Cl)c2)CC1,-11.5
25,CCN(Cc1ccncc1)C(=O)c1ccc(Br)o1,1.66
